Measurements: PubChem BioAssay AID1159580 (chemical genetic matrix, 2015)
Out of some 5,500 compounds screened, about 2,000 (36%) were called active. About 18% were inconclusive and are not listed. Rule as the data show it: active = normalized growth mostly below about 0.91 (no sharp cut-off); inconclusive = no clear call, values can overlap the other calls; inactive = mostly above about 0.92. This is one part of the list.

Experiment: chemical genetic growth profiling, strain panel (AID 1159580);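 also: tested at 20 µM; growth read once vehicle control cultures reached saturation at 30 °C; 1 = growth at the plate median or of vehicle wells; lower values mean less growth of the strain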
Settings: growth OD

Measured: normalized growth

COc1ccc(-c2cc(=O)c3ccccc3o2)cc1
active: S. cerevisiae deletion strains, locus YKL009W, strain mrt4, stronger effect = lower value 0.824 | S. cerevisiae deletion strains, locus YKL068W, stronger effect = lower value 0.93 | S. cerevisiae deletion strains, locus YKL085W, strain MDH1 (second series), stronger effect = lower value 0.914 | S. cerevisiae deletion strains, locus YKL085W, strain MDH1, stronger effect = lower value 0.914 | S. cerevisiae deletion strains, locus YKL160W, strain elf1, stronger effect = lower value 0.742 | S. cerevisiae deletion strains, locus YKR001C, strain vps1, stronger effect = lower value 0.354 | S. cerevisiae deletion strains, locus YKR026C, strain gcn3, stronger effect = lower value 0.92 | S. cerevisiae deletion strains, locus YKR091W, strain srl3, stronger effect = lower value 0.93 | S. cerevisiae deletion strains, locus YLL001W, strain dnm1, stronger effect = lower value 0.763 | S. cerevisiae deletion strains, locus YLL026W, stronger effect = lower value 0.9 | S. cerevisiae deletion strains, locus YLL041C, strain sdh2, stronger effect = lower value 0.927 | S. cerevisiae deletion strains, locus YLR027C, strain aat2, stronger effect = lower value 0.84 | S. cerevisiae deletion strains, locus YLR039C, strain RIC1, stronger effect = lower value 0.405 | S. cerevisiae deletion strains, locus YLR058C, strain SHM2, stronger effect = lower value 0.741 | S. cerevisiae deletion strains, locus YLR102C, strain apc9, stronger effect = lower value 0.916 | S. cerevisiae deletion strains, locus YLR221C, strain rsa3, stronger effect = lower value 0.749 | S. cerevisiae deletion strains, locus YLR258W, strain gsy2, stronger effect = lower value 0.823 | S. cerevisiae deletion strains, locus YLR262C, strain YPT6 (second series), stronger effect = lower value 0.538 | S. cerevisiae deletion strains, locus YLR262C, strain YPT6, stronger effect = lower value 0.406 | S. cerevisiae deletion strains, locus YLR268W, strain sec22, stronger effect = lower value 0.727 | S. cerevisiae deletion strains, locus YLR320W, strain mms22, stronger effect = lower value 0.449 | S. cerevisiae deletion strains, locus YLR330W, strain CHS5, stronger effect = lower value 0.659 | S. cerevisiae deletion strains, locus YLR342W, strain FKS1 (second series), stronger effect = lower value 0.512 | S. cerevisiae deletion strains, locus YLR342W, strain FKS1, stronger effect = lower value 0.861 | S. cerevisiae deletion strains, locus YLR371W, strain rom2, stronger effect = lower value 0.834 | S. cerevisiae deletion strains, locus YLR384C, strain iki3, stronger effect = lower value 0.916 | S. cerevisiae deletion strains, locus YLR418C, strain cdc73, stronger effect = lower value 0.612 | S. cerevisiae deletion strains, locus YML016C, strain PPZ1, stronger effect = lower value 0.89 | S. cerevisiae deletion strains, locus YML032C, strain rad52, stronger effect = lower value 0.697 | S. cerevisiae deletion strains, locus YML120C, strain ndi1, stronger effect = lower value 0.785 | S. cerevisiae deletion strains, locus YML124C, strain tub3, stronger effect = lower value 0.922 | S. cerevisiae deletion strains, locus YMR058W, strain fet3, stronger effect = lower value 0.804 | S. cerevisiae deletion strains, locus YMR078C, strain ctf18, stronger effect = lower value 0.753 | S. cerevisiae deletion strains, locus YMR129W, stronger effect = lower value 0.92 | S. cerevisiae deletion strains, locus YMR205C, strain PFK2, stronger effect = lower value 0.668 | S. cerevisiae deletion strains, locus YMR223W, strain ubp8, stronger effect = lower value 0.784 | S. cerevisiae deletion strains, locus YMR231W, strain pep5, stronger effect = lower value 0.921 | S. cerevisiae deletion strains, locus YMR307W, strain GAS1, stronger effect = lower value 0.397 | S. cerevisiae deletion strains, locus YNL067W, strain RPL9B, stronger effect = lower value 0.688 | S. cerevisiae deletion strains, locus YNL071W, strain lat1, stronger effect = lower value 0.48 | S. cerevisiae deletion strains, locus YNL153C, strain GIM3, stronger effect = lower value 0.615 | S. cerevisiae deletion strains, locus YNL209W, strain ssb2, stronger effect = lower value 0.873 | S. cerevisiae deletion strains, locus YNL233W, strain BNI4, stronger effect = lower value 0.629 | S. cerevisiae deletion strains, locus YNL248C, strain rpa49, stronger effect = lower value 0.833 | S. cerevisiae deletion strains, locus YNL271C, strain bni1, stronger effect = lower value 0.884 | S. cerevisiae deletion strains, locus YNL298W, strain CLA4, stronger effect = lower value 0.881 | S. cerevisiae deletion strains, locus YNL307C, strain MCK1, stronger effect = lower value 0.136 | S. cerevisiae deletion strains, locus YNL322C, strain KRE1 (second series), stronger effect = lower value 0.902 | S. cerevisiae deletion strains, locus YNL322C, strain KRE1, stronger effect = lower value 0.792 | S. cerevisiae deletion strains, locus YNR049C, strain mso1, stronger effect = lower value 0.914 | S. cerevisiae deletion strains, locus YNR052C, strain pop2, stronger effect = lower value 0.853 | S. cerevisiae deletion strains, locus YOL147C, strain pex11, stronger effect = lower value 0.819 | S. cerevisiae deletion strains, locus YOR001W, strain rrp6, stronger effect = lower value 0.809 | S. cerevisiae deletion strains, locus YOR061W, strain CKA2, stronger effect = lower value 0.851 | S. cerevisiae deletion strains, locus YOR069W, strain VPS5, stronger effect = lower value 0.729 | S. cerevisiae deletion strains, locus YOR070C, strain gyp1, stronger effect = lower value 0.818 | S. cerevisiae deletion strains, locus YOR080W, strain dia2, stronger effect = lower value 0.906 | S. cerevisiae deletion strains, locus YOR083W, strain WHI5, stronger effect = lower value 0.71 | S. cerevisiae deletion strains, locus YOR106W, strain vam3, stronger effect = lower value 0.733 | S. cerevisiae deletion strains, locus YOR136W, strain idh2, stronger effect = lower value 0.895 | S. cerevisiae deletion strains, locus YOR144C, strain elg1, stronger effect = lower value 0.911 | S. cerevisiae deletion strains, locus YOR184W, strain ser1, stronger effect = lower value 0.474 | S. cerevisiae deletion strains, locus YOR265W, strain rbl2, stronger effect = lower value 0.879 | S. cerevisiae deletion strains, locus YOR270C, strain vph1, stronger effect = lower value 0.328 | S. cerevisiae deletion strains, locus YOR290C, strain snf2, stronger effect = lower value 0.689 | S. cerevisiae deletion strains, locus YPL051W, strain arl3, stronger effect = lower value 0.674 | S. cerevisiae deletion strains, locus YPL078C, strain atp4, stronger effect = lower value 0.695 | S. cerevisiae deletion strains, locus YPL240C, strain hsp82, stronger effect = lower value 0.893 | S. cerevisiae deletion strains, locus YPL241C, strain CIN2, stronger effect = lower value 0.839 | S. cerevisiae deletion strains, locus YPR119W, strain clb2, stronger effect = lower value 0.93 | S. cerevisiae deletion strains, locus YPR163C, strain tif3, stronger effect = lower value 0.543 | S. cerevisiae deletion strains, locus YPR167C, strain met16, stronger effect = lower value 0.727 | S. cerevisiae deletion strains, strain wtn01, stronger effect = lower value 0.816 | S. cerevisiae strains, strain wild type, stronger effect = lower value 0.682
inactive: S. cerevisiae deletion strains, locus YJR066W, strain TOR1, stronger effect = lower value 0.873 | S. cerevisiae deletion strains, locus YLR113W, strain HOG1, stronger effect = lower value 1.06 | S. cerevisiae deletion strains, locus YLR357W, strain rsc2, stronger effect = lower value 1.03 | S. cerevisiae deletion strains, locus YLR370C, strain arc18, stronger effect = lower value 0.922 | S. cerevisiae deletion strains, locus YMR125W, strain sto1, stronger effect = lower value 0.932 | S. cerevisiae deletion strains, locus YNL183C, strain NPR1, stronger effect = lower value 0.874 | S. cerevisiae deletion strains, locus YNL250W, strain rad50, stronger effect = lower value 0.921 | S. cerevisiae deletion strains, locus YOL012C, strain htz1 0.926 | S. cerevisiae deletion strains, locus YOR231W, strain MKK1, stronger effect = lower value 0.991 | S. cerevisiae deletion strains, locus YOR316C, strain cot1, stronger effect = lower value 0.925 | S. cerevisiae deletion strains, locus YPL106C, strain sse1, stronger effect = lower value 1.05 | S. cerevisiae deletion strains, locus YPL256C, strain CLN2, stronger effect = lower value 1.02 | S. cerevisiae deletion strains, locus YPR141C, strain kar3, stronger effect = lower value 0.94
